Each structure is given as a SMILES string. Inconclusive results are not listed. Active and inactive are the calls of the source. How the source made its calls, unless noted: active means hit-call score of the fitted dose curve at least 0.9, where 1 is the maximum; inconclusive means response in the unintended direction; inactive means score below 0.9.

A word on the AC50: it is the concentration at which the activity in the assay is half-maximal.

For experiment [1], the target named is Oxysterols receptor LXR-beta (Homo sapiens) (UniProt P55055). Briefly: ATG_LXRb_TRANS: Attagene TRANS-FACTORIAL HepG2 Assay for human Liver X Receptor beta (LXRb) (AID 2282981). Conditions: HepG2 Attagene TRANS GAL4-LXRb reporter, mRNA. A digest of the protocol: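 Liver-derived HepG2 cells transfected with Gal4-responsive reporters were dosed for 24 h. Activation was scored as rise in reporter mRNA, by RT-PCR and capillary electrophoresis, above DMSO baseline.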

Experiment [2] concerns the target Hepatocyte nuclear factor 4-alpha (Homo sapiens) (UniProt P41235). Briefly: ATG_HNF4a_TRANS: Attagene TRANS-FACTORIAL HepG2 Assay for human Hepatocyte Nuclear Factor 4 alpha (HNF4a) (AID 2282982). Conditions: HepG2 HNF4a transactivation reporter, mRNA readout. A digest of the protocol: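 Using HepG2 liver cells transfected with GAL4-UAS reporter units, chemical-induced mRNA increases were assessed after 24 hours. Fluorescent RT-PCR fragments were separated by capillary electrophoresis and compared with DMSO negative controls.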

A short description of experiment [3]: ATG_M_06_TRANS: Attagene TRANS-FACTORIAL HepG2 Assay for M06 Transcription Factor (Internal Marker) (AID 2282983).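 Further: reporter transcript level by RT-PCR then capillary electrophoresis fluorescence.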 Conditions: HepG2 Attagene TRANS M06 internal marker reporter. The procedure, abridged: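 Background control endpoint: reporter mRNA from transiently transfected HepG2 after 24 h dosing, detected by RT-PCR with capillary electrophoresis fluorescence. Analysed for gain versus DMSO.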

A short description of experiment [4]: ATG_M_32_TRANS: Attagene TRANS-FACTORIAL HepG2 Assay for M32 Transcription Factor (Internal Marker) (AID 2282984).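 Further: transcript level of a background control reporter unit measured by RT-PCR and capillary electrophoresis.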 Conditions: HepG2 Attagene TRANS M32 internal marker reporter. A digest of the protocol:
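Fluorescence-detected mRNA induction, HepG2 liver cells, 24 h after dosing. Multiple GAL4-UAS reporter units introduced by transient transfection; background-control endpoint analysed for gain of signal against DMSO.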

Experiment [5] addresses Transcriptional activator Myb (Homo sapiens) (UniProt P10242). Description: ATG_Myb_CIS: Attagene CIS-FACTORIAL HepG2 Assay for human Myeloblastosis (Myb) Proto-Oncogene Transcription Factor (AID 2282986; active means hit-call score of the fitted dose curve at least 0.9, where 1 is the maximum; inactive means score below 0.9). Conditions: HepG2 Attagene CIS-FACTORIAL Myb reporter transcription; actives raise or lower the signal. The procedure, abridged: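 Steps: transfect HepG2 with cis-regulated reporter units; dose with chemical for 24 h; isolate RNA, reverse-transcribe, PCR-amplify and FAM-label reporter sequences; digest with HpaI; resolve by capillary electrophoresis. Activity fitted in both directions relative to DMSO.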

Experiment [6] deals with Nuclear respiratory factor 1 (Homo sapiens) (UniProt Q16656). Description: ATG_NRF1_CIS: Attagene CIS-FACTORIAL HepG2 Assay for human Nuclear Respiratory Factor 1 (NRF1) Orphan Gene (AID 2282987; active means hit-call score of the fitted dose curve at least 0.9, where 1 is the maximum; inactive means score below 0.9). Conditions: HepG2 NRF1 cis-element reporter, Attagene multiplex; actives raise or lower the signal. A digest of the protocol:
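Fluorescence intensity of labelled reporter cDNA fragments, resolved by capillary electrophoresis, served as readout for NRF1 cis-element activity. Transiently transfected HepG2 cells were dosed for 24 hours; activity in either direction was fitted against DMSO negative control.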

In experiment [7] the target is Nuclear receptor subfamily 4 group A member 2 (Homo sapiens) (UniProt P43354). Description: ATG_NURR1_TRANS: Attagene TRANS-FACTORIAL HepG2 Assay for human Nuclear Receptor Related Protein 1 (NURR1) (AID 2282985). Conditions: HepG2 Attagene TRANS reporter, mRNA readout. The procedure, abridged: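 Chimeric NR-Gal4 proteins were expressed in human HepG2 cells bearing GAL4-UAS reporter units, and induced reporter mRNA was quantified 24 h post-dosing by RT-PCR and capillary electrophoresis.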

In experiment [8] the target is Oxysterols receptor LXR-alpha (Homo sapiens) (UniProt Q13133). Briefly: ATG_LXRa_TRANS: Attagene TRANS-FACTORIAL HepG2 Assay for human Liver X Receptor alpha (LXRa) (AID 2282980). Conditions: HepG2 Attagene TRANS reporter, LXRa transactivation. A digest of the protocol: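 Transfect HepG2 with GAL4-UAS multiplex reporter constructs (TRANS format, chimeric receptor-GAL4); treat 24 h; extract RNA, reverse-transcribe, PCR-amplify, FAM-label, HpaI-digest; resolve fragments by capillary electrophoresis. Upward response vs DMSO.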
Sequence of Oxysterols receptor LXR-alpha (Homo sapiens) (Q13133 whole entry, looked up, the tested form may be a part): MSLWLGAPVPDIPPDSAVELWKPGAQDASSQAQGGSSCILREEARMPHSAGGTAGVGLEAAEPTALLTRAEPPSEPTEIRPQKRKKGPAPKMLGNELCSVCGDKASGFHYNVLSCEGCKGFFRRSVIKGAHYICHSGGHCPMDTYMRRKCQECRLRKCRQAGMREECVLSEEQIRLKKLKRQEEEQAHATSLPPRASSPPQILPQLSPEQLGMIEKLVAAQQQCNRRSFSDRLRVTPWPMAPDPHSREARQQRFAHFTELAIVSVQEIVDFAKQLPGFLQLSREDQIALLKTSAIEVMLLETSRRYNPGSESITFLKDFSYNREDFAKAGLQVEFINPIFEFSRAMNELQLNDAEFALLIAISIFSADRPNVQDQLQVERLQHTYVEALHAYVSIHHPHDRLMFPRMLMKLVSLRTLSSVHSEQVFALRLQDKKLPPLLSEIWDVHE

Sequence of Oxysterols receptor LXR-beta (Homo sapiens) (P55055 whole entry, looked up, the tested form may be a part): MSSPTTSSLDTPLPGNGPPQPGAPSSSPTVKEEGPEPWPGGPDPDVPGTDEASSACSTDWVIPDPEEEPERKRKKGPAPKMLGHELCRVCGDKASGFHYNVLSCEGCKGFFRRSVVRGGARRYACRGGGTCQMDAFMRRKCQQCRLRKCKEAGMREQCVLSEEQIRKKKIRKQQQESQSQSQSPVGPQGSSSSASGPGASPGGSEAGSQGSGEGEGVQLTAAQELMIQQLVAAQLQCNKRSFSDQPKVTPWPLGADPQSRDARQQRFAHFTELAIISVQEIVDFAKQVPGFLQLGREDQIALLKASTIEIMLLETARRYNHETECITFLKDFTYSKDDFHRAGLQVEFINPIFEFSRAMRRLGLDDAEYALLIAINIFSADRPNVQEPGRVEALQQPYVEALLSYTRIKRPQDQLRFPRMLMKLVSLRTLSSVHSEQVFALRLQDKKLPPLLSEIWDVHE
Sequence of Nuclear respiratory factor 1 (Homo sapiens) (Q16656 whole entry, looked up, the tested form may be a part): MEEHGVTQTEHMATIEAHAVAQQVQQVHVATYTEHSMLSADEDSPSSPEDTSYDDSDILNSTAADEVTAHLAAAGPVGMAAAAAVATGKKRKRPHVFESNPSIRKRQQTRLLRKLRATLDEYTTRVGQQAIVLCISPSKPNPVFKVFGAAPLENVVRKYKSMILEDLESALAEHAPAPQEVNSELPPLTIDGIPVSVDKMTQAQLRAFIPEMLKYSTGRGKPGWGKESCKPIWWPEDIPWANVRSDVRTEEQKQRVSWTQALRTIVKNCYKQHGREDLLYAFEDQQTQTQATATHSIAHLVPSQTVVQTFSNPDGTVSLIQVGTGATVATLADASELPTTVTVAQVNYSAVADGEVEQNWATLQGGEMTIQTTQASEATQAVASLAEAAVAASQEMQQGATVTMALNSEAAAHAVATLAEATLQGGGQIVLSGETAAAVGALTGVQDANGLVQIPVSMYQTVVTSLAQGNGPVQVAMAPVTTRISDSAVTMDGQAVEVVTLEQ
Sequence of Hepatocyte nuclear factor 4-alpha (Homo sapiens) (P41235 whole entry, looked up, the tested form may be a part): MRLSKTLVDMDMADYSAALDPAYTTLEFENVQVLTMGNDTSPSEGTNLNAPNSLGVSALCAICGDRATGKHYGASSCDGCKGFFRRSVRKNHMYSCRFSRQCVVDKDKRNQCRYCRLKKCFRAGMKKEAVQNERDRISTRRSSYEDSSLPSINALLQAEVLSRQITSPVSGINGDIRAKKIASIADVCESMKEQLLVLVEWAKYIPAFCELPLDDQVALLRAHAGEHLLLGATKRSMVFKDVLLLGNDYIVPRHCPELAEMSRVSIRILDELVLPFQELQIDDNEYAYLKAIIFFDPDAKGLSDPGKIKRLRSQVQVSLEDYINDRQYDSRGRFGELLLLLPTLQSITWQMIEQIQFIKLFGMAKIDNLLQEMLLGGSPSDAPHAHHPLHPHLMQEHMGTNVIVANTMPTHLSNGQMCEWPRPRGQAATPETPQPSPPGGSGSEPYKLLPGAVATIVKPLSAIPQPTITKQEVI
Sequence of Nuclear receptor subfamily 4 group A member 2 (Homo sapiens) (P43354 whole entry, looked up, the tested form may be a part): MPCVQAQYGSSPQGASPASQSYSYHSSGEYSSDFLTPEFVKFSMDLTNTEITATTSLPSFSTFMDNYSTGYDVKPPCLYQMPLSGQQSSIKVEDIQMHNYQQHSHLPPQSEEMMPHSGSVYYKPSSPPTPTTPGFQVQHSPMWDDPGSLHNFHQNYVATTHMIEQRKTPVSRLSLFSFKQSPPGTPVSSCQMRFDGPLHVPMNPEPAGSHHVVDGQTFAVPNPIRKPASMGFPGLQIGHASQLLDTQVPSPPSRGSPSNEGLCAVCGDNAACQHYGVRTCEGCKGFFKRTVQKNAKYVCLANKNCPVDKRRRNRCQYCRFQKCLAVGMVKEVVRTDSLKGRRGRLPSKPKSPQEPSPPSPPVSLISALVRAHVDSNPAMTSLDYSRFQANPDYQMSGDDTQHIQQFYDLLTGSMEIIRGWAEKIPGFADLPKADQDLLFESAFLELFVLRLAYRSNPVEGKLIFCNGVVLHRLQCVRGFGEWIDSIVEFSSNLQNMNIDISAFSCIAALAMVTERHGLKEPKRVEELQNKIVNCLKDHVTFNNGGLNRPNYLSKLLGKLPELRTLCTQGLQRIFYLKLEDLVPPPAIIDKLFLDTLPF
Sequence of Transcriptional activator Myb (Homo sapiens) (P10242 whole entry, looked up): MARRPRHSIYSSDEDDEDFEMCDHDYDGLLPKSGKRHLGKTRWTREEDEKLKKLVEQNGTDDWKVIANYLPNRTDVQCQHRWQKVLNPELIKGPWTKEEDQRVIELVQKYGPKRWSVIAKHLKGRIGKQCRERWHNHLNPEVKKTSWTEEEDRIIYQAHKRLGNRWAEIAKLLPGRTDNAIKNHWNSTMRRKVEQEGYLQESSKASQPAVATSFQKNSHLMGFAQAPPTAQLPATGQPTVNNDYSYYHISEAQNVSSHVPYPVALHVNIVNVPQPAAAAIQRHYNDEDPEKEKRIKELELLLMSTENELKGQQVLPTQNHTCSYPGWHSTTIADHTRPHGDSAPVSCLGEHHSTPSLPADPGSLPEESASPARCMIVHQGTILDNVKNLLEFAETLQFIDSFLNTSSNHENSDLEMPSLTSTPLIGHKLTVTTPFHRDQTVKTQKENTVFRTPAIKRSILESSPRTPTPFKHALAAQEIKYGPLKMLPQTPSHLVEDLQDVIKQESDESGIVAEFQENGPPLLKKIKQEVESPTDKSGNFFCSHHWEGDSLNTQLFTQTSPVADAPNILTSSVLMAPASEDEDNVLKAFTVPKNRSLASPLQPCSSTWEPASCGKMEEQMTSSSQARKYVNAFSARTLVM

Turning to `CCCCOCCOCCSC#N`, the call in experiment [1], in experiment [2], in experiment [3], in experiment [4], in experiment [5] and in experiment [6] was inactive.

With `CCCCCC(CO)CCC` (configuration not stated), the result in experiment [1], in experiment [3], in experiment [5] and in experiment [6] was inactive.

Take `COc1cccc(OC)c1`: the outcome in experiment [1], in experiment [5] and in experiment [6] was inactive.

For the molecule `O=C(COc1ccc(Cl)cc1)N1CCN(Cc2ccc3c(c2)OCO3)CC1`, the molecule was called inactive in experiment [2], in experiment [3], in experiment [4], in experiment [5] and in experiment [6]. The AC50 in experiment [7] was 67 µM (active).

On to `c1ccc(CCCc2ccccn2)cc1`, for which the result in experiment [1], in experiment [2], in experiment [3], in experiment [4], in experiment [7] and in experiment [5] was inactive. The call in experiment [6] was inactive.

For the molecule `CN(C)c1ccc(O)c2c1C[C@H]1C[C@H]3[C@H](N(C)C)C(=O)C(C(N)=O)=C(O)[C@@]3(O)C(=O)C1=C2O`, the molecule was classed as inactive in experiment [1], in experiment [7], in experiment [5] and in experiment [6].

For `O=c1oc(=O)c2cc3c(=O)oc(=O)c3cc12`, the molecule was classed as inactive in experiment [2], in experiment [3], in experiment [4], in experiment [7], in experiment [5] and in experiment [6].

Consider `Cc1ccc(C=O)s1`, for which the molecule was called inactive in experiment [8], in experiment [4], in experiment [5] and in experiment [6].

Turning to `Clc1cccc(Cl)n1`, the molecule was called inactive in experiment [1], in experiment [2], in experiment [4], in experiment [5] and in experiment [6].

With `Sc1nc(S)nc(S)n1`, the molecule was called inactive in experiment [1], in experiment [2], in experiment [3], in experiment [4], in experiment [7] and in experiment [5]. For the same molecule, the molecule was called inactive in experiment [6].

As for `CCCCc1ccc(N)cc1`, the outcome in experiment [2], in experiment [3], in experiment [4], in experiment [7], in experiment [5] and in experiment [6] was inactive.

`Fc1c(F)c(F)c(Br)c(F)c1F`: the result in experiment [1], in experiment [3], in experiment [7], in experiment [5] and in experiment [6] was inactive.

On to `CC1CC(OC(=O)c2ccccc2O)CC(C)(C)C1` (configuration not stated), for which the AC50 in experiment [8] is 31.1 µM (active). Moreover, the outcome in experiment [4], in experiment [5] and in experiment [6] was inactive.

Regarding `C=C(C)C(=O)NCCCN(C)C`, the result in experiment [1], in experiment [2], in experiment [5] and in experiment [6] was inactive.

Turning to `O=C(O)CN(CCN(CC(=O)O)CC(=O)O)CCN(CC(=O)O)CC(=O)O`, the molecule was classed as inactive in experiment [2], in experiment [3], in experiment [4], in experiment [7], in experiment [5] and in experiment [6].

Take `O=C(Cl)c1cccc(C(=O)Cl)c1`: the result in experiment [2], in experiment [3], in experiment [4], in experiment [7], in experiment [5] and in experiment [6] was inactive.

As for `O=C(O)Cc1cccc2ccccc12`, the molecule was called inactive in experiment [2], in experiment [3], in experiment [4], in experiment [7], in experiment [5] and in experiment [6].

For `OCCOc1cccc(OCCO)c1`, the result in experiment [1], in experiment [2], in experiment [3], in experiment [5] and in experiment [6] was inactive.

`NNc1nc(-c2ccc(N)cc2)cs1`: the call in experiment [1], in experiment [2], in experiment [3], in experiment [4], in experiment [5] and in experiment [6] was inactive.

Take `CCCCCCCCCCCCCOS(=O)(=O)O`: the molecule was classed as inactive in experiment [1], in experiment [3], in experiment [7], in experiment [5] and in experiment [6].

On to `O=C1O[C@@H]2[C@@H](O)[C@H](O)O[C@@H]2[C@H]1O`, for which the result in experiment [1], in experiment [2], in experiment [3], in experiment [5] and in experiment [6] was inactive.

On to `CCCCNC(=O)NS(=O)(=O)c1ccc(N)cc1`, for which the molecule was classed as inactive in experiment [1], in experiment [2], in experiment [3], in experiment [5] and in experiment [6].

Consider `CC1CCC2CC1C2(C)C` (configuration not stated), for which the molecule was classed as inactive in experiment [2], in experiment [5] and in experiment [6].

For the molecule `CC(C)Oc1ccccc1O`, the molecule was classed as inactive in experiment [3], in experiment [4], in experiment [7], in experiment [5] and in experiment [6].

`CN(C)C(=N)N=C(N)N`: the outcome in experiment [3], in experiment [4], in experiment [5] and in experiment [6] was inactive.

Turning to `O=c1[nH]c(=O)n([C@H]2CCCO2)cc1F`, the molecule was classed as inactive in experiment [2], in experiment [3], in experiment [7], in experiment [5] and in experiment [6].

For the molecule `Nc1ccc(S(N)(=O)=O)cc1`, the molecule was called inactive in experiment [3], in experiment [7], in experiment [5] and in experiment [6].

On to `C=C(C)C(=O)OCc1ccccc1`, for which the call in experiment [2], in experiment [4], in experiment [7], in experiment [5] and in experiment [6] was inactive.

Turning to `COc1ccc(Cl)cc1C`, the result in experiment [3], in experiment [4], in experiment [5] and in experiment [6] was inactive.

For `O=C(Oc1ccccc1)c1ccc(O)cc1`, the molecule was called inactive in experiment [3], in experiment [4], in experiment [5] and in experiment [6].

On to `NCCNCCN`, for which the outcome in experiment [2], in experiment [3], in experiment [4], in experiment [5] and in experiment [6] was inactive.

In the case of `ClCCCl`, the molecule was classed as inactive in experiment [3], in experiment [7], in experiment [5] and in experiment [6].

For the molecule `CC[C@]12CCCN3CCc4c(n(c5ccccc45)[C@@](O)(C(=O)OC)C1)[C@@H]32`, the result in experiment [2], in experiment [3], in experiment [4], in experiment [5] and in experiment [6] was inactive.

With `CNC[C@H](O)c1cccc(O)c1`, the molecule was classed as inactive in experiment [2], in experiment [7], in experiment [5] and in experiment [6].

Source of the values: PubChem BioAssay (EPA / NIEHS).
